High-throughput results (PubChem BioAssay)
This is a sample that favours compounds with a hit; in the whole collection about 2.5% have one here.
697 NFkB inh: lowers PMA/ionomycin-induced NF-kB signal in 697 B cells; 697 B-cell NF-kB luciferase reporter, 16 h; inhibition, % at 4 µM; 0.33% of 330,000 active; AID 435022; in the data active means inhibition above about 35%
KLF5 inh: inhibitors of KLF5 expression; 0.23% of 290,000 active; AID 1700; inhibition, % at 5 µM; DLD-1 KLF5 promoter-luciferase reporter, luminescence;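 active means inhibition above a per-plate limit of that plate's mean compound inhibition plus 3 SD, cut at about 60% in these data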;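 further: 0% = DMSO wells and 100% = LY294002 at 200 µM; higher means less KLF5 promoter-driven luciferase light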
aSyn 5UTR inh: MLPCN primary screen, SNCA 5' untranslated region. alpha-synuclein 5'UTR reporter, inhibitor activity. inhibition, % (tested at 7.5 µM). 0.82% of 300,000 active; in the data active means inhibition above about 60%;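 further: H4 neuroglioblastoma cells stably carrying SNCA 5'UTR luciferase fusion; 0% = DMSO wells and 100% = positive control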
Jurkat NFkB inh: inhibitors of the PMA/ionomycin-induced NF-kB reporter in Jurkat cells; inhibition, % at 4 µM; 0.53% of 330,000 active; PMA/ionomycin-induced NF-kB luciferase reporter, luminescence; in the data active means inhibition above about 50%
ANO1 activ: activates or potentiates the mouse TMEM16A chloride channel; HEK293 TMEM16A/YFP-H148Q/I152L, iodide quench fluorescence; hits give low values; B-score at 10 µM; 0.3% of 340,000 active;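 active means fluorescence-ratio B-score plate-corrected deviation score at least 3 library SD below zero, with starting fluorescence score within 5 deviations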;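 further: channel opened by trigger with iodide after compound preincubation; score built on the fluorescence ratio of max minus min over baseline; more negative score means more quench and so TMEM16A activation or potentiation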
ANO1 block: blocks the mouse calcium-activated chloride channel TMEM16A | normalized B-score (activity score, 25-100; higher = stronger inhibition) at 10 µM | 1.2% of 310,000 active | Q8BHY3 | HEK293 TMEM16A/YFP iodide influx fluorescence, ionomycin | AID 588511;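 active means ratio plate-corrected score three or more library SD toward inhibition, starting fluorescence score within five deviations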;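 further: score derived from kinetic fluorescence span divided by baseline fluorescence per well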
TMEM16A reconf: re-confirmation of mouse TMEM16A chloride channel inhibitors; shares compounds with ANO1 block; HEK293 TMEM16A/YFP-H148Q, iodide quench fluorescence; ionomycin added to raise cell calcium; inhibition, % at 10 µM; 39% of 2,300 active; AID 652189;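 active means mean duplicate percent inhibition, scaled so buffer wells are 0 and the reference blocker 100, over three buffer SD above buffer mean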
HEK293 Ca mobil: calcium mobilization counter-screen hit for TMEM16A inhibitor series. shares compounds with ANO1 block. TMEM16A/YFP HEK293, Fluo4 calcium mobilization. calcium response (% of ionomycin), % at 10 µM. 2% of 2,300 active. AID 652231;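 active means duplicate-averaged calcium signal over 20% of the ionomycin maximum, relative to buffer baseline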;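 further: each well's signal is peak minus trough fluorescence divided by its pre-addition baseline; 0% = buffer wells and 100% = ionomycin wells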
Parental YFP cnt: acts in parental YFP-HEK293 cells lacking TMEM16A, counter-screen; shares compounds with ANO1 block; iodide YFP quench, ionomycin; YFP ratio F(max-min)/F0 at 10 µM; 2,300 tested, under 10 active; AID 652233;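 active means yellow fluorescent protein signal ratio exceeding the buffer control mean by over 5 SD of those controls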;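 further: ratio is mean of duplicate wells from kinetic YFP trace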
ClC-1 rat inh: rat ClC-1 inhibition, TMEM16A specificity screen; shares compounds with ANO1 block; CHO ClC-1-YFP, iodide influx fluorescence quench; iodide control reads 0, buffer control 100; ratio percent, % at 10 µM; 2,300 tested, under 10 active; AID 652236;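 active means duplicate-mean ratio percent above the mean of iodide-only control wells, which defines zero, plus 5 of their SD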;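 further: higher percent means stronger block of ClC-1 iodide influx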
* marks the source's active call; other numbers are inactive results; i = inactive; . = no result given.

SMILES | 697 NFkB inh | KLF5 inh | aSyn 5UTR inh | Jurkat NFkB inh | ANO1 activ | ANO1 block | TMEM16A reconf | HEK293 Ca mobil | Parental YFP cnt | ClC-1 rat inh
CCOc1ccc(N(Cc2nnc3n2CCCCC3)C(=O)Nc2cccc(C)c2)cc1 | 2.8 | -5.5 | 15.0 | 6.2 | i | i | i | i | -0.957 | -1.5
C[C@@H]1COC(=O)[C@H](CC(=O)OC(C)(C)C)C/C=C\C[C@@H](CC(=O)NCCO)C(=O)N1 | -18.3 | . | . | -19.2 | i | . | . | . | . | .
COc1ccc(NC(=O)Cn2nnc(-c3ccccc3NS(=O)(=O)c3ccccc3)n2)cc1 | -35.4 | -5.3 | 10.2 | 17.9 | i | 100* | 38.0%* | i | -0.845 | -19.5
COC(=O)c1[nH]c2ccc(C)cc2c1NC(=O)CN1CCN(c2ccccc2)CC1 | -31.0 | -4.0 | -3.8 | 31.0 | i | 100* | 20.5%* | i | -1.16 | -12.0
Cc1cc(C(C)(C)C)oc1C(=O)N(CC(=O)NC1CCCC1)c1c(C)cccc1C | -14.4 | 4.1 | -2.8 | 6.9 | i | 100* | 26.5%* | i | -1.14 | -19.5
Cc1ccc(CC(=O)Nc2cc(C)on2)cc1 | -0.3 | 2.9 | -7.0 | 3.5 | i | i | . | . | . | .
Nc1c(C(=O)NCCc2ccccc2)nnn1Cc1ccccc1 | -14.4 | 3.9 | -75.1 | -36.2 | i | i | i | i | -0.802 | -4.0
Cc1ccc(SCC2(O)CCN(C(=O)c3ccc(Cl)cc3)CC2)cc1 | 6.9 | -13.2 | -9.2 | -12.3 | i | 25* | i | i | -0.93 | 0.5
COc1ccc(C2C(C(=O)N3CCN(c4ccccc4)CC3)c3ccccc3C(=O)N2C)cc1 (configuration not stated) | 19.2 | -6.0 | -2.1 | 9.5 | i | i | . | . | . | .
COCCCNC(=O)C[C@H]1C[C@H](C(=O)N2CCOCC2)[C@@]2(CCC3CCCC3)c3[nH]c4ccc(Cl)cc4c3CCN2C1=O | 12.5 | . | . | . | . | . | . | . | . | .
COc1cc(C(=O)OCC(=O)N(C)C)cc(NC(=O)c2ccco2)c1OC | 22.1 | -2.3 | 0.8 | -1.4 | i | 100* | i | i | -0.979 | -7.5
CCN(C(=O)Cc1c(C(=O)O)[nH]c2ccccc12)c1cc(OC)ccc1OC | -16.0 | -32.8 | 13.1 | -0.1 | i | 100* | i | i | -1.07 | -4.5
COc1ccc(-c2nc(C#N)c(N3CCc4ccccc4C3)o2)cc1OC | -5.7 | 14.5 | 9.8 | 9.6 | i | 100* | i | i | -0.932 | -14.0
CC(=Nc1cccc(C)c1)c1sc2ccccc2c1O | -147.2 | 4.0 | -215.0 | -143.3 | i | i | i | i | -0.93 | -9.5
Cn1c2c(c3ccccc31)CCN(CCCCN1CCN(c3ccccc3)CC1)C2=O | . | . | . | . | i | . | . | . | . | .
Cn1cc(CN2CCN(c3ncccn3)CC2)c(-c2cccc(Cl)c2)n1 | 9.4 | -17.6 | 0.4 | 4.0 | i | i | . | . | . | .
CCOC(=O)N1CCN(c2nc(-c3ccc(Cl)cc3)cs2)CC1 | -26.0 | -15.5 | -22.7 | -11.0 | i | i | . | . | . | .
O=C(CN1CCN(c2ccccn2)CC1)Nc1cccc(S(=O)(=O)N2CCCC2)c1 | -6.3 | -25.3 | 14.6 | 4.1 | i | i | . | . | . | .
CCC1CN(C(=O)N2CCC(C(=O)NCc3ccc(OC)cc3OC)CC2)c2ccccc2O1 (configuration not stated) | -3.6 | 9.5 | 17.3 | -1.5 | i | i | . | . | . | .
CCc1cccc(NC(=O)c2cnn(-c3ccccc3)c2C)c1 | -170.0 | -137.7 | -143.5 | -146.6 | i | i | . | . | . | .
Cc1ccc(C(=O)N[C@H](C(=O)Nc2ccc(N3CCOCC3)cc2)C(C)C)cc1 | 9.8 | . | . | 0.5 | i | . | . | . | . | .
CCCn1c(CN(Cc2ccccc2)Cc2ccccc2)nc2c1c(=O)n(C)c(=O)n2C | -5.4 | -1.9 | -0.5 | 0.8 | i | 100* | 18.0%* | i | -0.867 | -7.5
